Assay results: PubChem BioAssay AID588342 (National Center for Advancing Translational Sciences (NCATS), 2011)
In all, about 360,000 compounds went through this assay and about 25,000 (6.9%) were called active. About 9% were inconclusive and are not listed. Calls come from the whole dose curve; as a rule, active = well fitted inhibition curve with a large enough effect; inconclusive = small, poorly fitted or top-dose-only effect; inactive = flat fitted curve, though single readings scatter. The entries come from a sample that favours actives as a whole.

What follows are compounds tested against Luciferin 4-monooxygenase (Photinus pyralis) (UniProt P08659) (assay: qHTS profiling assay for firefly luciferase inhibitor/activator using purifed enzyme and Km concentrations of substrates (counterscreen for miR-21 project)). Conditions: purified FLuc, luminescence inhibition; series mostly up to 57.5 µM; activity change, negative = inhibition: at the top concentration.
In short: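 Purified P. pyralis luciferase (10nM final) with 10uM D-luciferin and 10uM ATP (Km levels) in 50mM Tris acetate pH 7.5, 10mM Mg acetate, 0.01% Tween-20, 0.05% BSA; qHTS 6-point titration, ~60 µM downward; luminescence read.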
Note: nearly all actives have a fitted effect of over 55% in size.
Potency is the fitted concentration of half-maximal effect.
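Throughout, for activity change, negative = inhibition: plate controls were vehicle for no effect and reference inhibitor for full effect.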

Sequence of Luciferin 4-monooxygenase (Photinus pyralis) (P08659 whole entry, looked up): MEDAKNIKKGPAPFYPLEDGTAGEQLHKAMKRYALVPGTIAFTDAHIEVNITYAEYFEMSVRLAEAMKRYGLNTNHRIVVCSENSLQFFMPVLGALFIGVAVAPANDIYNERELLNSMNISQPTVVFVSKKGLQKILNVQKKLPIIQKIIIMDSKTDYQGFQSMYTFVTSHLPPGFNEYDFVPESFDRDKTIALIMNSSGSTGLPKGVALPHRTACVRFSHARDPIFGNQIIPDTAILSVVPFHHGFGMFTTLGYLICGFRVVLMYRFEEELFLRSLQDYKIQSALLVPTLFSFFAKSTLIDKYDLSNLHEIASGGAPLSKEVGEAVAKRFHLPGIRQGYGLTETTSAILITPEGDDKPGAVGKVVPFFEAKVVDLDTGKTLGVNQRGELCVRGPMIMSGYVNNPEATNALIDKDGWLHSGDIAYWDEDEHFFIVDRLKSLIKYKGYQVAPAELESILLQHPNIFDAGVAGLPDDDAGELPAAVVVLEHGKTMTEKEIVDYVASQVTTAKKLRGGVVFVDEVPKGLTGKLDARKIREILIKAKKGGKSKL

Compound | activity change, negative = inhibition | Potency
Cc1ccc2c(N)c(C(=O)c3ccccc3)sc2n1 |  | 21.3 µM (active)
CC1=Nc2cc(C(=O)N3CCC(C)CC3)ccc2Sc2ccc(Cl)cc21 | 2.21% (inactive) | 
CCOc1ccc2oc(C(=O)N(CC)CC(=O)Nc3ccc(NC(C)=O)cc3)c(C)c2c1 | -7.13% (inactive) | 
C1=C(CCNc2ncnc3c2cnn3-c2ccccc2)CCCC1 |  | 3.38 µM (active)
CCOc1ccc(CNC(=O)Cn2cc3c(n2)-c2c(oc(C(=O)N4CCCC4)c2C)CC3)cc1 | -0.775% (inactive) | 
O=C1/C(=C/c2cccs2)CCC1C1CCCC1 (configuration not stated) |  | 3.38 µM (active)
O=C(Cc1ccccc1)Nc1ccc(NC(=O)c2cccnc2)cc1 | -2.2% (inactive) | 
O=C(c1ccc(Cl)c(S(=O)(=O)N2CCCCCC2)c1)N1CCN(c2ccc(O)cc2)CC1 | 4.76% (inactive) | 
O=C(CSc1nc(-c2ccccc2)cs1)Nc1cccc([N+](=O)[O-])c1 |  | 10.7 µM (active)
O=C(NC(Cc1ccccc1)C(=O)N1CCCC(C(F)(F)F)C1)c1ccccc1 (configuration not stated) | -0.559% (inactive) | 
CSc1ccc(C#N)cc1NC(=O)c1ccc(Cl)cc1 | 4.33% (inactive) | 
Cc1ccc(S(=O)(=O)N2CCC(C(=O)Nc3cc(C)ccc3C)CC2)cc1 | -1.47% (inactive) | 
O=C(NCCNc1ccc([N+](=O)[O-])cc1Cl)c1ccccc1F | -29% (inactive) | 
COc1cccc(NC(=O)C(=O)c2cn(CC(=O)N3CCOCC3)c3ccccc23)c1 |  | 5.36 µM (active)
CCc1nc2c(cnn2-c2ccc(C)cc2)c(=O)n1-c1ccc(C)cc1 | 2.3% (inactive) | 
COc1ccc(CCNC(=O)Cn2c(=O)n(-c3ccccc3)c(=O)c3c(C)c(C)sc32)cc1OC | -0.147% (inactive) | 
Cc1cccn2c(=O)c3cc(C(=O)NC(C)c4ccccc4)c(=N)n(CCCO)c3nc12 (configuration not stated) | -2.84% (inactive) | 
S=C(NCc1cccnc1)Nc1ccc(Cl)cc1Cl | -0.282% (inactive) | 
FC(F)(F)c1cccc(N/N=C/c2ccccc2)c1 |  | 12 µM (active)
COc1ccc(S(=O)(=O)N(CC(=O)N/N=C/c2ccc(C(=O)O)cc2)Cc2ccccc2)cc1OC | 2% (inactive) | 
COc1ccc(Nc2nc(=O)[nH]nc2C)cc1 | 10.5% (inactive) | 
O=S(=O)(Nc1ccc2nc(-c3ccco3)[nH]c2c1)c1ccccc1 |  | 12 µM (active)
COC(=O)[C@]1(C)CCC[C@@]2(C)C3CC[C@]4(OC(C)=O)C[C@@]3(CCC21)CC4=NO (some centres not stated) | 0.455% (inactive) | 

Compound | activity change, negative = inhibition | Potency
Fc1ccc2nc(N3CCCCC3)sc2c1 |  | 4.78 µM (active)
CCC1CN(S(=O)(=O)c2cc(-c3cc(C)no3)ccc2C)c2cc(C)ccc2O1 (configuration not stated) | -4.43% (inactive) | 
COC(=O)CSc1nc2ccccc2c(=O)n1Cc1ccccc1 | 5.35% (inactive) | 
CC(NC(=O)c1ccco1)C(=O)Nc1nc(-c2ccccn2)cs1 (configuration not stated) | 1.86% (inactive) | 
O=C(NCC(c1ccc2c(c1)OCO2)N1CCN(c2ccccc2)CC1)C(=O)Nc1ccccc1F (configuration not stated) | -9.43% (inactive) | 
O=C(COc1ccccc1)NCc1ccc2c(c1)CCN2C(=O)c1ccc(F)cc1 | -19.4% (inactive) | 
O=C(Nc1ccc(Oc2ccccc2)cc1)C1CCN(S(=O)(=O)c2ccc(Cl)cc2)CC1 | 0.879% (inactive) | 
Cc1ccc(C)c(OCC(=O)NNC(=O)C2CCC2)c1 | 8.82% (inactive) | 
COCCNc1nnc(SCC(=O)NNC(=O)c2ccco2)s1 | 3.77% (inactive) | 
Oc1oc(-c2ccccc2Br)nc1/C=N/c1ccccn1 |  | 7.57 µM (active)
NC(=O)C1CCN(C(=O)c2cccc(NC(=O)c3nsc4ccccc34)c2)CC1 |  | 12 µM (active)
O=C(NCCCO)C(=O)Nc1c2c(nn1-c1ccccc1)CSC2 | -8.71% (inactive) | 
COCCn1c(C)cc(C(=O)COC(=O)CNC(=O)c2ccco2)c1C | -9.9% (inactive) | 
COc1ccccc1OCC(=O)O/N=C(\N)c1ccccn1 |  | 19 µM (active)
CCCOc1cccc(C(=O)Nc2ccccc2C(=O)N2CCN(C)CC2)c1 | -1.36% (inactive) | 
CCc1ccc(CN(C)Cc2nc(Cc3ccccc3)no2)nc1 | 3.54% (inactive) | 
CCOc1ccc(CNC(=O)c2ccc(CS(=O)c3ccccc3)o2)cc1 (configuration not stated) | -8.55% (inactive) | 
Cc1ccc(F)cc1NC(=O)c1ccc2c(c1)OCO2 | -3.24% (inactive) | 
COC(=O)c1ccc(NC(=O)c2cc(S(=O)(=O)N3CCC(C)CC3)cn2C)cc1 | 0.945% (inactive) | 
O=C(CCNS(=O)(=O)c1ccccc1C(F)(F)F)Nc1ccncc1 | 6.96% (inactive) | 
Clc1ccccc1CSc1nncn2c1cc1occc12 | -11.8% (inactive) | 
Cc1c(Cl)cccc1NC(=O)CCC(=O)N/N=C/c1ccco1 | -0.65% (inactive) | 
CCOC(=O)CCNC(=O)N1CCCC(C(=O)c2ccccc2SC)C1 (configuration not stated) | -2.33% (inactive) | 

Compound | activity change, negative = inhibition | Potency
O=C(CCc1nc2ccccc2c(=O)[nH]1)OCC(=O)c1cccc(Cl)c1 | 7.71% (inactive) | 
Cc1c(CCOC(=O)CC23CC4CC(CC(C)(C4)C2)C3)sc[n+]1Cc1ccc([N+](=O)[O-])cc1 | 5.92% (inactive) | 
COc1ccccc1N1CCN(C(=O)c2cn(-c3ccccc3)nc2-c2cccnc2)CC1 |  | 9.53 µM (active)
CCCCCc1ccc(-c2cn(Cc3ccc4ccccc4c3)nn2)cc1 | 1.7% (inactive) | 
COc1ccc(NC(=O)CSc2nccn2Cc2ccc3c(c2)OCO3)cc1 | -10.3% (inactive) | 
O=C(Cc1cc(=O)[nH][nH]1)N/N=C/c1ccccc1[N+](=O)[O-] | 2.61% (inactive) | 
Cc1cc(/C=N/Nc2ccc([N+](=O)[O-])cn2)c(C)n1-c1cccc(C(=O)O)c1 | -16.1% (inactive) | 
COc1cccc(NC(=O)CSc2cc(=O)n(C)c3ccc(Cl)cc23)c1 | 0.0415% (inactive) | 
CCCC(=O)NC(=S)Nc1ccc(CN2CCOCC2)cc1 | 0.646% (inactive) | 
COc1ccc(CCN(C(=O)COc2ccccc2)c2nc(-c3ccccc3)cs2)cc1OC | 0.0185% (inactive) | 
Cc1ccc(C2CCN(C(=O)c3cnn(-c4ccccc4Cl)c3C3CCN(C(=O)OC(C)(C)C)CC3)C2)cc1 (configuration not stated) | 0.553% (inactive) | 
CS(=O)(=O)c1ccc2nc(NC(=O)c3ccc(Cl)nc3)sc2c1 |  | 21.3 µM (active)
Cc1cc(-n2nc(C)cc2C)n2nc(C)c(-c3ccccc3)c2n1 | 5.57% (inactive) | 
CC(=O)Nc1c(C)nn(-c2ccccc2)c1N1CCC(C(=O)Nc2cc(Cl)ccc2C)CC1 | -9.72% (inactive) | 
O=C(/C=C/c1ccc(Cl)cc1)NCCCn1ccnc1 | -9.77% (inactive) | 
CCOc1ccc(/C=N/NC(=O)CSc2ccccn2)cc1O | -2.26% (inactive) | 
CCc1ccc(Oc2coc3cc(OC(=O)c4cc5ccccc5oc4=O)ccc3c2=O)cc1 | -4.51% (inactive) | 
CC(C)(C)OC(=O)N1CCC(c2c(C(=O)N3CCN(c4cccc(Cl)c4)CC3)cnn2-c2cccc(Cl)c2)CC1 | -3.13% (inactive) | 
COC(=O)C(C)Oc1ccc2c(c1)O/C(=C\c1cccc(Br)c1)C2=O (configuration not stated) | -19.3% (inactive) | 
CCc1ccc2oc(-c3ccc(NC(=O)c4cc5ccccc5o4)cc3)nc2c1 | -0.596% (inactive) | 
COc1ccccc1C1=CC(=O)C[C@H](c2ccc(F)cc2)C1 | 9.97% (inactive) | 
